Source: PubChem BioAssay (several laboratories)
Shown are actives, neighbours in structure and some others; about 5.2% of the full set was active somewhere.
SMARCA2 act: SMARCA2 function activation, primary screen | MG213 cells, MMTV-luciferase reporter, dexamethasone, overnight | activation, % at 9.1 µM | hit rate 1% among 370,000; in the data active means activation above about 7.8%
GRIN3A LBD mod: modulates the human NR3A ligand-binding domain; Tm shift relative to glycine control, % at 25 µM; AID 1259313; hit rate 2.5% among 340,000; NR3A LBD differential scanning fluorimetry, Tm shift; 0% = protein alone, 100% = glycine-bound protein;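 active means melting temperature shift of at least 10% of the positive control shift, at one fixed dose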
NadD block: blocks S. aureus nicotinate mononucleotide adenylyltransferase | AID 602399 | purified NadD enzyme, colorimetric absorbance read-out | hit rate 0.78% among 360,000 | inhibition, % at 20 µM; in the data active means inhibition above about 26%
SKN-1 block: C. elegans SKN-1 inhibition; C. elegans VP596 Pgst-4::GFP/RFP ratio, acrylamide-induced, 24 h; hit rate 0.49% among 360,000; inhibition, % at 21.8 µM;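 active means interference check ratio from 0.5 to 1.5 plus GFP to RFP signal ratio inhibition reaching or exceeding a fixed threshold, cut at about 30% in these data, passing the limit was not always enough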
esBAF inh: SWI/SNF esBAF complex inhibition; mouse ES cells, Bmi1-luciferase knock-in reporter, 24 h; 100% = twice the neutral-well signal; reporter increase, % at 12.5 µM; hit rate 2% among 350,000; AID 602393; in the data active means activation above about 40%; inconclusive means no clear call, values can overlap the other calls;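 further: a rise in the Bmi1 reporter signal indicates esBAF inhibition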
Vif inh: inhibitors of HIV Vif | AID 602346 | inhibition, % at 7.49 µM | hit rate 0.35% among 340,000 | HEK293T cells, Vif self-association by quenched fluorescence, imaging, 24 h; in the data active means inhibition above about 50%, passing the limit was not always enough; inconclusive means no clear call, values can overlap the other calls; inactive means below about 31%
SMARCA2 act conf: confirmation of SMARCA2 (BRM) function activators; activation, % at 9.1 µM; shares compounds with SMARCA2 act; AID 652260; hit rate 30% among 3,500; MG213 cells, MMTV-luciferase with dexamethasone, luminescence, overnight; MG213 cells expressing E1A, Rb sequestered; DMSO wells 0%, reference activator 100%;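 active means activation above its plate's cutoff, the mean activation of tested wells plus 3 SD, cut at about 7.9% in these data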
GAL4-VP16 Luc: counter-screen for SMARCA2 activators: GAL4-VP16 luciferase reporter activation | shares compounds with SMARCA2 act | HEK293 GAL4-VP16 pG5luc reporter, luciferase luminescence; scaled: DMSO wells 0%, SAHA wells 100% | activation, % at 9.1 µM | hit rate 41% among 3,500 | AID 686939;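 active means activation above the solvent-only control well mean plus 3 SD, averaged across control plates, cut at about 5.2% in these data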
Large screens that a line does not name were inactive (follow-up assays come after a bar, where shown).

C[C@H]1CCCCO[C@@H](CN(C)Cc2ccc(C(F)(F)F)cc2)[C@@H](C)CN([C@@H](C)CO)C(=O)c2cc(N(C)C)ccc2O1	none (no result: SMARCA2 act, GRIN3A LBD mod, NadD block, SKN-1 block, Vif inh)
CCC(=O)N[C@H]1CC[C@H](CC(=O)NCc2ccc(OC)cc2)O[C@H]1CO	none (no result: SMARCA2 act, GRIN3A LBD mod, NadD block, SKN-1 block, Vif inh)
COc1ccc(Cl)cc1NC(=O)c1nnn(CC(=O)Nc2ccc(OC)c(OC)c2)c1N	none
O=C(CCSc1ccc(Cl)cc1)N1CCN(c2ncccn2)CC1	SMARCA2 act 9.3, esBAF inh 42 | SMARCA2 act conf inactive | GAL4-VP16 Luc inactive
CCN1CCN(Cc2ccc(NC(=O)c3cc(NC(=O)C(=O)c4c[nH]c5ccccc45)cc(OC)c3)cc2C(F)(F)F)CC1	SMARCA2 act 10 | SMARCA2 act conf inactive | GAL4-VP16 Luc inactive
Cc1c(C(=O)Nc2c(F)cccc2F)sc2ncn(CC(=O)N3CCCCC3)c(=O)c12	none
CCOc1ccc(CCN2C(=O)C3C4CCC(O4)C3C2=O)cc1OCC (centres undefined)	SMARCA2 act 10 | SMARCA2 act conf inactive | GAL4-VP16 Luc inactive
COc1ccc(CC(NC(C)=O)C(=O)NC2CCN(c3nc(C)cc(C)c3C#N)CC2)cc1OC (centres undefined)	SMARCA2 act 15 (no result: esBAF inh) | SMARCA2 act conf inactive | GAL4-VP16 Luc inactive
CCC(=O)Nc1ccc2c(c1)C(=O)N(C)[C@@H]1CC[C@@H](CC(=O)NC3CCCC3)O[C@H]1CO2	none (no result: SMARCA2 act, GRIN3A LBD mod, NadD block, SKN-1 block, Vif inh)
Cc1nc2ccccc2c(=O)n1/N=C/c1ccc(O)cc1O	none
COc1ccc(Nc2nc(N)c3ccccc3n2)c(OC)c1	SMARCA2 act 10.8 | SMARCA2 act conf 9.0 | GAL4-VP16 Luc 7.5
COc1cccc(N=Nc2ccc3ccccc3c2O)c1	SMARCA2 act 8.0 | SMARCA2 act conf inactive | GAL4-VP16 Luc 5.6
O=C(Nc1ccccc1)O/N=C/c1ccncc1	none (no result: Vif inh)
CCCNC(=O)N(C)C[C@H]1Oc2ncc(-c3ccncc3)cc2C(=O)N([C@@H](C)CO)C[C@@H]1C	none (no result: SMARCA2 act, GRIN3A LBD mod, NadD block, SKN-1 block, Vif inh)
OCCCNc1c2ccccc2nc2ccccc12	SMARCA2 act 19 (no result: GRIN3A LBD mod) | SMARCA2 act conf 145 | GAL4-VP16 Luc inactive
CCOC(=O)c1ccc(NC(=O)C(=O)NCCc2ccc(OC)cc2)cc1	none
COCC(=O)Nc1ccc2c(c1)C(=O)N(C)C[C@H](OC)[C@@H](C)CN(CCC(F)(F)F)[C@H](C)CO2	none (no result: SMARCA2 act, GRIN3A LBD mod, NadD block, SKN-1 block, Vif inh)
CCCN1CCN(CCCNC(=O)c2ccc3nc(N4CCCCC4)sc3c2)CC1	SMARCA2 act 13, esBAF inh 77 | SMARCA2 act conf 14 | GAL4-VP16 Luc 13
O=C(COc1ccccc1Cl)NC(=S)Nc1ccccc1N1CCCC1	SMARCA2 act 11.0 | SMARCA2 act conf inactive | GAL4-VP16 Luc inactive
N#CC(=C(O)CN1CCN(c2ccccc2F)CC1)c1nc(-c2ccccc2)cs1	none (no result: esBAF inh)
N#Cc1c(NC(=S)NC(=O)C2CCCC2)sc2c1CCCCC2	SMARCA2 act 13 (no result: esBAF inh) | SMARCA2 act conf inactive | GAL4-VP16 Luc inactive
C[C@@H]1CC[C@]2(C(=O)O)CC[C@]3(C)C(=CCC4[C@@]5(C)CC[C@H](O)[C@@](C)(C(=O)O)C5CC[C@]43C)C2[C@]1(C)O (some centres undefined)	none
CCS(=O)(=O)N1CCc2nc(-c3ccccc3)sc2C1	SMARCA2 act 8.1 (no result: Vif inh) | SMARCA2 act conf inactive | GAL4-VP16 Luc 10.6
O=C(NCCC1=CCCCC1)c1coc(=O)c(Br)c1	SMARCA2 act 20 (no result: Vif inh) | SMARCA2 act conf inactive | GAL4-VP16 Luc 5.5
COc1ccc2nc(Nc3nc(C)c(C(C)=O)s3)sc2c1	SMARCA2 act 9.7, GRIN3A LBD mod 10.7 | SMARCA2 act conf inactive | GAL4-VP16 Luc 14.0
Cc1[nH]c(C)c(S(=O)(=O)Nc2ccc(F)cc2Cl)c1C(=O)N1CCCC1	SMARCA2 act 9.0 | SMARCA2 act conf inactive | GAL4-VP16 Luc inactive
CO[C@@H]1CN(C)C(=O)c2cc(NS(C)(=O)=O)ccc2OC[C@H](C)N(Cc2ccccc2)C[C@@H]1C	none (no result: SMARCA2 act, GRIN3A LBD mod, NadD block, SKN-1 block, Vif inh)
Cn1cccc1C(=O)OCc1cc(-c2ccco2)on1	SMARCA2 act 8.4, esBAF inh 83 | SMARCA2 act conf inactive | GAL4-VP16 Luc 5.4
Cc1noc(C)c1NC(=O)N(C)C[C@@H]1OCCCC[C@H](C)Oc2ccc(NC(=O)CCC(F)(F)F)cc2C(=O)N([C@@H](C)CO)C[C@H]1C	none (no result: SMARCA2 act, GRIN3A LBD mod, NadD block, SKN-1 block, Vif inh)
C[C@@H]1CN([C@@H](C)CO)C(=O)c2cc(-c3ccc(C#N)cc3)cnc2O[C@H]1CN(C)Cc1cncnc1	none (no result: SMARCA2 act, GRIN3A LBD mod, NadD block, SKN-1 block, Vif inh)
CN(C)C(=S)NC(=S)Nc1ccc2ccccc2c1	SMARCA2 act 17, GRIN3A LBD mod 21 (no result: esBAF inh) | SMARCA2 act conf inactive | GAL4-VP16 Luc 34
Oc1ccc2ccccc2c1CNc1cnc2ccccc2c1	none
C[C@@H]1CCCCO[C@@H](CN(C)S(=O)(=O)c2ccccc2)[C@@H](C)CN([C@H](C)CO)C(=O)c2cc(NC(=O)Cc3ccccc3)ccc2O1	none (no result: SMARCA2 act, GRIN3A LBD mod, NadD block, SKN-1 block, Vif inh)
C[C@@H]1CN([C@@H](C)CO)C(=O)c2cc(C#CC(C)(C)O)cnc2O[C@@H]1CN(C)Cc1ccccn1	none (no result: SMARCA2 act, GRIN3A LBD mod, NadD block, SKN-1 block, Vif inh)
Cc1cc(C(=O)NCCC2=CCCCC2)c(C)o1	SMARCA2 act 11 | SMARCA2 act conf 20 | GAL4-VP16 Luc 12
CC(=O)c1c(C)nn(C(=O)c2cccs2)c1C	none
NC(=O)CC1C(=O)N(c2ccccc2)C(=S)N1NC(=O)c1ccccc1 (centres undefined)	SMARCA2 act 8.0 | SMARCA2 act conf inactive | GAL4-VP16 Luc inactive
COc1ccc(N=Cc2nc(-c3ccco3)oc2O)cc1	SMARCA2 act 8.8, esBAF inh 63 | SMARCA2 act conf 9.9 | GAL4-VP16 Luc inactive
C[C@@H]1CCCCO[C@H](CN(C)C(=O)CCC(F)(F)F)[C@@H](C)CN([C@@H](C)CO)C(=O)c2cc(NC(=O)CCCCCC(=O)Nc3ccccc3N)ccc2O1	none (no result: SMARCA2 act, GRIN3A LBD mod, NadD block, SKN-1 block, Vif inh)
COc1ccc(NC(=O)c2ccc3c(c2)S(=O)(=O)c2ccccc2C3=O)cc1	none
CC(=O)c1ccc(NC(=O)c2cc(Cl)sc2Cl)cc1	SMARCA2 act 9.3 (no result: esBAF inh) | SMARCA2 act conf inactive | GAL4-VP16 Luc 7.5
CC(C)CCN=CC1=C(O)CC(c2ccccc2)CC1=O (centres undefined)	none (no result: esBAF inh)
COc1cc(/C=N/N=C2/NC(=O)C(Cc3ccccc3)S2)ccc1O (centres undefined)	SMARCA2 act 9.0 (no result: Vif inh) | SMARCA2 act conf inactive | GAL4-VP16 Luc 5.3
COc1ccccc1-c1csc(C(NC(C)=O)c2cccc(F)c2)n1 (centres undefined)	SMARCA2 act 8.4 (no result: GRIN3A LBD mod) | SMARCA2 act conf inactive | GAL4-VP16 Luc inactive
O=C(CCN1CCCCC1)NCC[C@@H]1CC[C@@H](NC(=O)Cc2cccnc2)[C@@H](CO)O1	none (no result: SMARCA2 act, GRIN3A LBD mod, NadD block, SKN-1 block, Vif inh)
CO[C@H]1CN(C)C(=O)c2cc(NS(=O)(=O)CC(F)(F)F)ccc2OC[C@H](C)N(Cc2cccnc2)C[C@@H]1C	none (no result: SMARCA2 act, GRIN3A LBD mod, NadD block, SKN-1 block, Vif inh)
CCC(=O)N[C@H]1C=C[C@H](CC(=O)NCC2CCCCC2)O[C@H]1CO	none (no result: SMARCA2 act, GRIN3A LBD mod, NadD block, SKN-1 block, Vif inh)
C[C@@H]1CN([C@H](C)CO)C(=O)c2cc(NC(=O)NC3CCCCC3)ccc2O[C@@H](C)CCCCO[C@H]1CN(C)C(=O)c1ccncc1	none (no result: SMARCA2 act, GRIN3A LBD mod, NadD block, SKN-1 block, Vif inh)
CCCC#Cc1cnc2c(c1)C(=O)N([C@H](C)CO)C[C@H](C)[C@H](CN(C)C(=O)CN1CCOCC1)O2	none (no result: SMARCA2 act, GRIN3A LBD mod, NadD block, SKN-1 block, Vif inh)
O=C(Nc1cc2c(cc1Br)OCCO2)c1cccs1	SMARCA2 act 10 | SMARCA2 act conf inactive | GAL4-VP16 Luc 9.0
